Where “and” joins values, the source holds several entries; their conditions need not be identical. Equal values may be shown once. Among all 350,000 compounds or so, about 5,500 (1.6%) were called active.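 Rule for the calls: active = significant combined selectivity score with lowered wild-type GFP, culture density cut under 30%, mutant RFP and density less affected; inactive = any of these conditions unmet.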 The sample as a whole holds a higher share of actives than the screen did.
Experiment: reduced GFP signal of wild-type E. coli, primary screen, bacterial rRNA inhibitor project, GFP/RFP fluorescence, OD600, single point (AID 720706)
Settings: E. coli WT GFP vs humanized-ribosome RFP mutants, 24 h; GFP signal change (wild-type ribosome): stronger effect = lower value, DMSO median 0, no signal -100; OD600 change: measured here: OD600 growth, DMSO median 0, no signal -100; RFP signal change: measured here: RFP humanized mutant strains, DMSO median 0, no signal -100, concentration not given here

SMILES	GFP signal change (wild-type ribosome)	OD600 change	RFP signal change
O=[N+]([O-])c1cccc(/C([O-])=C(/C(=S)Nc2ccccc2F)[n+]2ccccc2)c1	4.97% (inactive)	13.1%	6.65%
C[C@H]1CN([C@@H](C)CO)C(=O)Cc2cc(NC(=O)NC3CCCCC3)ccc2O[C@@H]1CN(C)Cc1ccc(Oc2ccccc2)cc1	1.65% (inactive)	0.966%	-0.931%
CC(=O)N(C)C[C@@H]1Oc2ccc(N)cc2CC(=O)N(C)C[C@H]1C	1.8% (inactive)	0.888%	-1%
CCCC#Cc1ccc([C@H]2[C@H]3CN(C(=O)Nc4cc(F)ccc4F)CC(=O)N3[C@H]2CO)cc1	-18.4% (inactive)	-50.2%	11.1%
CC1CC2=C(CC1/C=N/NC(N)=S)C(C)(C)CCC2 (stereo not drawn)	-18.2% (active)	0.8%	-0.09%
CCCN(CC1CC1)C(=S)NC(=O)c1ccccc1Br	-22.1% (active)	-12%	-8.89%
Cc1nn(-c2ccccc2)c(C)c1/C=N/NC(=O)CSc1nc2ccccc2c(=O)n1-c1ccccc1	14.9% (inactive)	17.7%	-2.02%
COc1ccc(-c2nn(-c3ccccc3)cc2/C=C\C(=O)N2CCOCC2)cc1[N+](=O)[O-]	-3.42% (inactive)	3.96%	-1.95%
O=C1C(Sc2cccc(F)c2)=C[C@@]2(O)CC[C@@H](O)[C@]1(Sc1cccc(F)c1)[C@H]2O	-37% (active)	-28.5%	-4.19%
COc1ccc(C2=NN(C(=O)c3cccnc3)C(c3ccccc3)C2)cc1 (stereo not drawn)	-23.4% (active)	3.3%	3.54%
S=c1nc2ccccc2c2nc(-c3cccnc3)[nH]n12	-0.36% (inactive)	-3.58%	-4.9%
C[C@H](O)C#Cc1ccc([C@H]2[C@H](CO)N3CCCCN(C(=O)c4ccc(F)cc4)C[C@@H]23)cc1	4.08% (inactive)	14.8%	0.514%
CO[C@H]1CC[C@@H]2CCOc3c(C#N)cccc3C(=O)N(C)C[C@H](C)C(=O)N(C)C[C@H]1O2	3.92% (inactive)	-1.31%	-1.65%
Cc1c(C(=O)NCC(c2ccco2)N2CCCC2)oc2ccc(Cl)cc12 (stereo not drawn)	-0.887% (inactive)	-24.2%	6.54%
COc1cccc(NC(=O)N2[C@@H]3CNC[C@H]2C3c2ccc(-c3ccncc3)cc2)c1 (stereo partly drawn)	5.32% (inactive) and -0.155% (inactive)	9.53% and -0.49%	1.61% and -4.31%
O=C(C[C@@H]1CC[C@H](NC(=O)C2CCC2)[C@@H](CO)O1)NC1CCCCC1	3% (inactive)	3.16%	-1.22%
COc1ccc(SSc2ccc(OC)cc2C(=O)O)c(C(=O)O)c1	11.9% (inactive)	11.8%	-2.19%
C[C@@H]1CN([C@@H](C)CO)C(=O)c2cccc(NC(=O)Nc3ccc(F)cc3)c2O[C@H]1CN(C)Cc1ccc(-c2ccccc2)cc1	-7.51% (inactive)	-2.98%	-0.352%
CN1CCN(C(=O)c2ccc(-c3ccc(Br)cc3)o2)CC1	-5.31% (inactive)	-1.78%	2.79%
CC(CNC(=O)Cn1cnc2c(OCc3ccccc3)ncnc21)c1ccccc1 (stereo not drawn)	8.65% (inactive)	14.8%	2.69%
C[C@@H]1CCCCO[C@H](CN(C)Cc2ccc(C(=O)Nc3ccccc3N)cc2)[C@H](C)CN([C@H](C)CO)C(=O)c2cc(N(C)C)ccc2O1	4.58% (inactive)	1.72%	2.24%

SMILES	GFP signal change (wild-type ribosome)	OD600 change	RFP signal change
CC[C@H]1OC(=O)[C@H](C)[C@@H](O[C@H]2C[C@@](C)(OC)[C@@H](O)[C@H](C)O2)[C@H](C)[C@@H](O[C@@H]2O[C@H](C)C[C@H](N(C)C)[C@H]2O)[C@](C)(O)C[C@@H](C)[C@@H]2N[C@@H](COCCOC)O[C@H]([C@H]2C)[C@]1(C)O	-22.6% (active)	-9.78%	5.64%
C[C@@H](NC(=O)C[C@@H]1CC[C@H](NC(=O)Cc2ccccn2)[C@H](CO)O1)c1ccccc1	1.1% (inactive)	-1.33%	0.264%
O=C(NNC(=S)Nc1ccc(Br)cc1Cl)c1ccco1	-55.5% (inactive)	-76.6%	-26.1%
COc1ccc(/C=C2/CCCc3ccccc3C2=O)cc1	-37.4% (inactive)	-62.5%	-10.8%
CC(C)(C)c1ccc(S(=O)(=O)NCC2CCN(C(=O)C(=O)c3cc4ccccc4o3)CC2)cc1	-0.31% (inactive)	0.126%	0.99%
CCNC(=S)N1CCN(CCN=CC2=C(O)CC(C)(C)CC2=O)CC1	9.96% (inactive)	0.25%	-7.06%
CN(C)C(=O)c1cccc(-c2ccc([C@H]3[C@H](CO)N4C(=O)CN(C(=O)Cc5ccccc5)C[C@@H]34)cc2)c1	6.84% (inactive)	11.5%	5.77%
CNS(=O)(=O)c1cccc(C(=O)OCC(=O)N2c3ccccc3NC(=O)C2(C)C)c1	-0.594% (inactive)	2.51%	-1.67%
O=C(C[C@H]1C=C[C@H](NC(=O)C2CCC2)[C@H](CO)O1)NCCCN1CCOCC1	1.78% (inactive)	4.36%	-0.385%
CN(C)CC(=O)N1[C@H](C#N)[C@H](c2ccccc2-c2cccc(C(=O)N(C)C)c2)[C@@H]1CO	3.14% (inactive)	9.94%	-2.26%
Cc1ccccc1-c1cnc2c(c1)C(=O)N([C@H](C)CO)C[C@H](C)[C@@H](CN(C)C(=O)c1ccccc1)O2	-6.69% (inactive)	1.45%	1.42%
C[C@@H](NC(=O)C[C@@H]1CC[C@H]2[C@@H](COC[C@@H](O)CN2C(=O)Nc2cccc(F)c2)O1)c1ccccc1	-11.5% (inactive)	-6.23%	5.17%
CCOC(=O)C1(CCOc2ccccc2)CCN(Cc2cc(OC)cc(OC)c2)CC1	-33.8% (active)	-25.8%	-6.01%
Cc1cc(C(=O)COC(=O)C2CC2)c(C)n1-c1ccc(F)cc1	-25.1% (active)	-8.48%	-5.46%
COc1ccc([C@@H]2C/C=C\C[C@@H](c3ccc4c(c3)OCO4)NC(=O)CCC(=O)N2)c(OC)c1	-4.75% (inactive)	-1.11%	0.958%
COc1cc(CN2CC3(CN(S(=O)(=O)c4cccs4)C3)c3c(n(C)c4cc(OC)ccc34)[C@H]2CO)cc(OC)c1	4.45% (inactive)	-5.95%	-2.78%
COc1ccc(NC(=O)Nc2ccc3c(c2)C(=O)N([C@H](C)CO)C[C@@H](C)[C@H](CN(C)C(=O)Cc2ccccc2)OCCCC[C@H](C)O3)cc1	-0.637% (inactive)	-0.596%	2.91%
CN1c2ccc(Br)cc2[C@H]2[C@H](CCN2S(=O)(=O)c2ccc(F)cc2)[C@@H]1CO	-56.1% (inactive)	-75.9%	-12.6%
COc1ccccc1CC(=O)NCCc1c[nH]c2ccccc12	-17.2% (active)	-2.84%	2.84%
CC(C)NC(=O)N(C)C[C@H]1Oc2c(cccc2N(C)C)C(=O)N(C)C[C@H]1C	3.79% (inactive)	5.03%	-1.64%

Reference: PubChem BioAssay AID720706 (Broad Institute, 2013)
